Measurements: PubChem BioAssay (Tox21)
Inconclusive results are not listed. Activity calls are given as the source filed them. Unless noted, the call rests on the fitted dose curve.

What was measured:
[1] = biological target: Gonadotropin-releasing hormone receptor (Homo sapiens) (UniProt P30968); assay: Human gonadotropin-releasing hormone receptor (GnRHR) small molecule agonists, calcium flux assay in GnRHR-HEK293 cells (AID 1920063); further: nearly all actives have a fitted effect of over 35% in size
Outline: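 Fluorescence kinetics (480 nm excitation, 540 nm emission; 3 min, 1 s steps) report calcium mobilisation in human GnRHR-HEK293 cells in agonist mode. Dye incubation: 1 h, 37 C.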

[2] = biological target: KiSS-1 receptor (Homo sapiens) (UniProt Q969F8); assay: Human kisspeptin (KISS1R) small molecule agonists, calcium flux assay in KISS1R-HEK293 cells (AID 1920064; active means well fitted activation curve with a large enough effect in the repeat runs)
Outline: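 Measures KISS1R agonism through calcium-sensitive dye fluorescence in stably transfected HEK293 cells, read for 3 min after pin-tool compound delivery; 15-point titrations in triplicate.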

[3] = G protein-coupled receptor (GPCR) small molecule agonists, calcium flux assay: HEK293 wild type cell line counter screen (AID 1920065)
Outline: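 Readout: fluorescence at 480 nm excitation/540 nm emission, sampled at 1 s intervals for 3 min. Cells had been cultured 18 h, then dye-loaded 1 h at 37 C before compound or ATP addition.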

[4] = p53 small molecule agonists, cell-based qHTS assay: qHTS cell viability counter screen (AID 1963581); further: nearly all actives have a fitted effect of over 45% in size
Outline: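 In the same plates used for the p53 bla reporter, HCT-116 cells given compounds for 16 h at 37 C received CellTiter-Glo; luminescence was recorded 30 min later at room temperature.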

[5] = p53 small molecule agonists, cell-based qHTS assay (AID 1963582; active means well fitted activation curve with a large enough effect in the signal ratio in the repeat runs, not every such curve was filed as active; the % refers to the signal ratio)
Outline: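 Compounds are pin-transferred in DMSO onto p53RE-bla cells and incubated 16 h at 37 C. The B/G FRET beta-lactamase substrate is then applied for 2 h at RT and fluorescence recorded.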

[6] = biological target: 5-hydroxytryptamine receptor 2A (Homo sapiens) (UniProt P28223); assay: 5-hydroxytryptamine receptor 2A (HTR2A) small molecule antagonists, cell-based qHTS assay (AID 1963586); further: nearly all actives have a fitted effect of over 45% in size
Outline: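 Antagonist-mode intracellular calcium assay: DOI (4 nM) added after 5 min compound pre-incubation at room temperature to dye-loaded HTR2A-CHO cells. Fluorescence followed for 3 min, sampled every second.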

[7] = biological target: 5-hydroxytryptamine receptor 2A (Homo sapiens) (UniProt P28223); assay: 5-hydroxytryptamine receptor 2A (HTR2A) small molecule agonists, cell-based qHTS assay (AID 1963587); further: nearly all actives have a fitted effect of over 30% in size; further: potency means the concentration at half of the fitted maximal effect
Outline: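 HTR2A-CHO cells, plated 18 h at 37 C/5% CO2, dye-loaded 1 h at 37 C; compounds in DMSO added by pin tool (agonist mode). Intracellular calcium flux read as kinetic fluorescence on FDSS over 2 min at 1 s intervals.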

[8] = biological target: Muscarinic acetylcholine receptor M1 (Homo sapiens) (UniProt P11229); assay: Cholinergic receptor muscarinic 1 (CHRM1) small molecule antagonists, cell-based qHTS assay (AID 1963588); further: nearly all actives have a fitted effect of over 40% in size
Outline: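 CHRM1-CHO calcium-flux assay, antagonist mode. Cells were seeded 18 h, dye-loaded 1 h at 37 C and given compound for 5 min at RT, then acetylcholine was added at 50nM. FDSS fluorescence was read 3 min; 15 concentrations, three runs.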

[9] = biological target: Muscarinic acetylcholine receptor M1 (Homo sapiens) (UniProt P11229); assay: Cholinergic receptor muscarinic 1 (CHRM1) small molecule agonists, cell-based qHTS assay (AID 1963589); further: nearly all actives have a fitted effect of over 35% in size
Outline: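 Each compound was tested at 15 concentrations across three independent runs on dye-loaded CHO cells stably expressing human CHRM1, reading intracellular calcium fluorescence kinetically at 1 sec intervals.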

[10] = biological target: Beta-2 adrenergic receptor (Homo sapiens) (UniProt P07550); assay: Adrenergic beta2 receptor (ADRB2) small molecule antagonists, cell-based qHTS assay (AID 1963592); further: series mostly up to about 92 µM; nearly all actives have a fitted effect of over 50% in size
Outline: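 Cells (CHO, stable ADRB2 overexpression) incubated 18-20hr at 37C; compounds added from DMSO; agonist mix (1nM isoproterenol, 100uM IBMX, 25uM Ro-20-1724) added; 0.5hr RT; d2-cAMP and anti-cAMP-cryptate added; 1hr RT; 665/615 nm read.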

[11] = biological target: Beta-2 adrenergic receptor (Homo sapiens) (UniProt P07550); assay: Adrenergic beta2 receptor (ADRB2) small molecule agonists, cell-based qHTS assay (AID 1963593);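 further: CHO cells stably overexpressing human ADRB2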
Outline: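 CHO cells stably over-expressing ADRB2 were plated overnight at 37C, then dosed with compounds plus a stimulation mix containing 100uM IBMX and 25uM Ro-20-1724 for 0.5hr at room temperature. cAMP was measured by HTRF competition, 1hr.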

[12] = biological target: D(2) dopamine receptor (Homo sapiens) (UniProt P14416); assay: Dopamine D2 receptor (DRD2) small molecule agonists, cell-based qHTS assay (AID 1963594); further: nearly all actives have a fitted effect of over 35% in size
Outline: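 HEK293 cells stably expressing DRD2 were cultured 24 h at 37 C, then given Ro20-1724 (0.1 mM final) and compounds for 10 min at room temperature. NKH477 (200nM) was then added for 30 min. cAMP was read by HTRF.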

[13] = biological target: D(2) dopamine receptor (Homo sapiens) (UniProt P14416); assay: Dopamine D2 receptor (DRD2) small molecule antagonists, cell-based qHTS assay (AID 1963595; active means well fitted inhibition curve with a large enough effect in the signal ratio in the repeat runs, with a control signal flat; the % refers to the signal ratio)
Outline: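 Human DRD2 antagonist qHTS measuring cAMP by HTRF. The cells are exposed to compound for 10 min, then to NKH477 (200 nM) and quinpirole (12 nM) for 30 min at RT, with Ro20-1724 (0.1 mM) present throughout.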

[14] = p53 small molecule agonists, cell-based qHTS assay with human liver microsomes: qHTS cell viability counter screen (AID 1963579); further: nearly all actives have a fitted effect of over 45% in size
Outline: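 Viability of p53RE-bla cells is measured as CellTiter-Glo luminescence following a 16 h, 37 C incubation with compound, liver microsomes from human donors and NADPH.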

[15] = cAMP Responsive Elements (CRE) small molecule agonists, cell-based qHTS assay (AID 1963590)
Outline: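 Cell line: CRE-bla HEK 293T; medium DMEM/10% dialyzed FBS/0.1 mM NEAA/1 mM pyruvate/25 mM HEPES; 3 h compound exposure; beta-lactamase FRET readout after 2 h substrate loading at RT.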

[16] = cAMP Responsive Elements (CRE) small molecule antagonists, cell-based qHTS assay (AID 1963591; active means well fitted inhibition curve with a large enough effect in the signal ratio in the repeat runs, not every such curve was filed as active; the % refers to the signal ratio)
Outline: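 Inhibition of NKH477-driven (0.25 uM final) CRE-beta-lactamase signal in HEK293T cells, 3 h compound exposure at 37 °C, detected by FRET substrate fluorescence.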

[17] = p53 small molecule agonists, cell-based qHTS assay with human liver microsomes (AID 1963577);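 further: p53 response element beta-lactamase reporter cells with liver microsomes plus NADPH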
Outline: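 HLM-supplemented p53RE-bla reporter assay: 16 h compound exposure at 37 C, microsomes and NADPH each 0.5 mg/mL final, read by fluorescence intensity.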

[18] = p53 small molecule agonists, cell-based qHTS assay with rat liver microsomes (AID 1963578)
Outline: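 Quantitative HTS of the Tox21 10K library: p53RE-bla cells, rat liver microsomes plus NADPH at 0.5 mg/mL final each, 16 h at 37 C, beta-lactamase fluorescence detection.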

[19] = p53 small molecule agonists, cell-based qHTS assay with rat liver microsomes: qHTS cell viability counter screen (AID 1963580); further: nearly all actives have a fitted effect of over 45% in size
Outline: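 p53RE-bla HCT-116 cells (4,000/well) rested 5 h at 37 C, then given Tox21 compounds in DMSO with rat liver microsomes (0.5 mg/mL final) plus NADPH (0.5 mg/mL final) for 16 h at 37 C. Viability read by CellTiter-Glo luminescence after 30 min at room temperature.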

Measured: Potency

Beta-2 adrenergic receptor (Homo sapiens), sequence (P07550 whole entry, looked up): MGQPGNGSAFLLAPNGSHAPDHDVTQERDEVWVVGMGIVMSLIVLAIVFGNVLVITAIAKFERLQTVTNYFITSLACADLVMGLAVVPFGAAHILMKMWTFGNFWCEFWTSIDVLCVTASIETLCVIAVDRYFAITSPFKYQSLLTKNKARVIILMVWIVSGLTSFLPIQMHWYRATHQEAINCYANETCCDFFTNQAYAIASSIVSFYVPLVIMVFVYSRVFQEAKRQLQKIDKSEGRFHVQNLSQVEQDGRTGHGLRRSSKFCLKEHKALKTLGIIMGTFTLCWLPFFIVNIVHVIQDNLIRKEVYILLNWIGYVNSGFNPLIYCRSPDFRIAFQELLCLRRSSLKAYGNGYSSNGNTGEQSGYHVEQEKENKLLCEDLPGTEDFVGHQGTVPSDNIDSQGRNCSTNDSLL
KiSS-1 receptor (Homo sapiens), sequence (Q969F8 whole entry, looked up): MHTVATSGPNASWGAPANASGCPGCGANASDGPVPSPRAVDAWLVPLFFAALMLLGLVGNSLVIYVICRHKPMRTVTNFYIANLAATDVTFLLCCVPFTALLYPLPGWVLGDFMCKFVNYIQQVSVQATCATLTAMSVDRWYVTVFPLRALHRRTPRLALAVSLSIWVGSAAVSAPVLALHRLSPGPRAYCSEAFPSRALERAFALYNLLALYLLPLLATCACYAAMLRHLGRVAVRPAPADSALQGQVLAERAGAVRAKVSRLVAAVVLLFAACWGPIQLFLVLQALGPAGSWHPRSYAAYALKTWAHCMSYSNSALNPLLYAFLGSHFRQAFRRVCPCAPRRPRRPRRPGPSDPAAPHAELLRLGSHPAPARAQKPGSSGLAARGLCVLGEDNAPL
Muscarinic acetylcholine receptor M1 (Homo sapiens), sequence (P11229 whole entry, looked up): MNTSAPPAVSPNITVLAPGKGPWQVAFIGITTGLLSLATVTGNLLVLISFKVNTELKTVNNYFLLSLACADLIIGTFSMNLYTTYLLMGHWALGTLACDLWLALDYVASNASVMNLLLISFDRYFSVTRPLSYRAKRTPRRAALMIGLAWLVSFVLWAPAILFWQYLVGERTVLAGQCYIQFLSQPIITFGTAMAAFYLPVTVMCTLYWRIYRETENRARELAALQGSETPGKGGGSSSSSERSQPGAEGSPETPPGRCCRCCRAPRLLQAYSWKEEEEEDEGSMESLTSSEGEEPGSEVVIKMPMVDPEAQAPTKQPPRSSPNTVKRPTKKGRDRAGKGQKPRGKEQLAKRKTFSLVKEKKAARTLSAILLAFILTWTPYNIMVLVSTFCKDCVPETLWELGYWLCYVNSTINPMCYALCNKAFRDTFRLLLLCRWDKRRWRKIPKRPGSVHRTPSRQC
D(2) dopamine receptor (Homo sapiens), sequence (P14416 whole entry, looked up): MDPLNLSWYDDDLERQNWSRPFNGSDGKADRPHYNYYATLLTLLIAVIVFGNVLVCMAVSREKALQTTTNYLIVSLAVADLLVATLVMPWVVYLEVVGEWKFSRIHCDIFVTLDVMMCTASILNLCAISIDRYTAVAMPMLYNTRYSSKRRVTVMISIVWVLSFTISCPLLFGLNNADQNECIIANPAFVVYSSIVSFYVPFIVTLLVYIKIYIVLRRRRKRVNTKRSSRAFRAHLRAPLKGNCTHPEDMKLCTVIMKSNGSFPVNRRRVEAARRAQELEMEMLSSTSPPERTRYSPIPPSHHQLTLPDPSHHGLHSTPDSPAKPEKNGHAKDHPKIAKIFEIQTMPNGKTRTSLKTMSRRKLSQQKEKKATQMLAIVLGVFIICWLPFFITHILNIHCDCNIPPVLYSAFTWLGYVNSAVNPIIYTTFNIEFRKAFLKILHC
Gonadotropin-releasing hormone receptor (Homo sapiens), sequence (P30968 whole entry, looked up): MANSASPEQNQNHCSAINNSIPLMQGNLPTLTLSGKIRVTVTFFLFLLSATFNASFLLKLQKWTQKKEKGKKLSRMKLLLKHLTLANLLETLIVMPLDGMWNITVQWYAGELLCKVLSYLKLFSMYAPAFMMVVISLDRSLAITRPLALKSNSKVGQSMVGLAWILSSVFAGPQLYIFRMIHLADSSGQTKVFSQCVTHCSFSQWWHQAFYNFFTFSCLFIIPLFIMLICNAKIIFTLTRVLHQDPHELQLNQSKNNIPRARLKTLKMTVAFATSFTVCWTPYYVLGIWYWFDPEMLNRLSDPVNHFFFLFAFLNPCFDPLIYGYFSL
5-hydroxytryptamine receptor 2A (Homo sapiens), sequence (P28223 whole entry, looked up): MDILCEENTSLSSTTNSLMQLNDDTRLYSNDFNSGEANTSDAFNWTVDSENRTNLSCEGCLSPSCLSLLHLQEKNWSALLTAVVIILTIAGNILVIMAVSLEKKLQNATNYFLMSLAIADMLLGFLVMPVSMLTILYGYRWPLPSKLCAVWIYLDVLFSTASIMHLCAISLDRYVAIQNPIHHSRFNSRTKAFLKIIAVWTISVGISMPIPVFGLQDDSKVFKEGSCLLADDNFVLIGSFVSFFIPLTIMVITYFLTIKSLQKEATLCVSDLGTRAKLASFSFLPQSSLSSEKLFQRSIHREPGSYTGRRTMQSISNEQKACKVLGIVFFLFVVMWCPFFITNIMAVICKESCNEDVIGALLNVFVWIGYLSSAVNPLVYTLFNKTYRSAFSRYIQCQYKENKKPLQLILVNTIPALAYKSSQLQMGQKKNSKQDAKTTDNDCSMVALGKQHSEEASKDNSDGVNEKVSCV

O=C1Nc2ccc(Cl)cc2C(c2ccccc2)=NC1O (centres undefined)
not listed: [14] | [15] | [16] | [17] | [18] | [19]
inactive: all other assays above

CC(=O)O.CC(=O)O.CC(=O)O.CC(=O)O.CC(=O)O.CC(=O)O.CC(=O)O.O.O.[Cr].[Cr].[Cr]
not listed: [1] | [5] | [8] | [17] | [18] | [19]
inactive: all other assays above

Oc1c(Cl)cc(Cl)cc1Cl
inactive: [6] | [7] | [8] | [9] | [10] | [12] | [13]

CC(C)(C)C(O)/C(=C\c1ccc(Cl)cc1Cl)n1cncn1 (centres undefined)
inactive: [3] | [17] | [18] | [14] | [19] | [4] | [6] | [8] | [10] | [12]

O=[N+]([O-])O.O=[N+]([O-])O.[Cd]
active: [7] 38.9 µM
inactive: [1] | [2] | [3] | [14] | [4] | [8] | [9] | [15] | [10] | [12]
